Compound activity from PubChem BioAssay.
HCV inh – inhibitors of hepatitis C virus infection. actives 3.4% (n = 340,000). Huh7.5.1 HCVcc-Cre infection, luciferase reporter, 44 h. AID 651820. Potency, µM (titrated, usually from 41.8 µM), usual class: inhibitors
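Infectious HCV cell culture screen: compound-treated cells (1,000/well, pre-plated 4 h) are infected with HCVcc-Cre at roughly 0.5 moi and grown 44 h. Infection is quantified by luciferase signal after 15 min substrate incubation at room temperature.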
Pf growth 48h – inhibits P. falciparum growth in the first generation, 48 h; actives 5.9% (n = 310,000); Potency, µM (doses to about 28.7 µM), most hits filed as inhibitors; P. falciparum luciferase growth in erythrocytes, 48 h; AID 504832
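Parasite viability was followed by luminescence of a genomically integrated firefly luciferase. Cultures held 0.1% parasitemia at 2% hematocrit (final), incubated under 5% CO2 at 37 C.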
AmpC no deterg – blocks E. coli AmpC beta-lactamase in detergent-free assay. P00811. AmpC nitrocefin hydrolysis, absorbance 480 nm, 0.0001% Triton. Potency, µM (titrated, usually from 57.1 µM), usual class: inhibitors. actives 0.52% (n = 330,000); also: nearly all actives have a fitted effect of over 20% in size
Target sequence (P00811 whole entry, looked up): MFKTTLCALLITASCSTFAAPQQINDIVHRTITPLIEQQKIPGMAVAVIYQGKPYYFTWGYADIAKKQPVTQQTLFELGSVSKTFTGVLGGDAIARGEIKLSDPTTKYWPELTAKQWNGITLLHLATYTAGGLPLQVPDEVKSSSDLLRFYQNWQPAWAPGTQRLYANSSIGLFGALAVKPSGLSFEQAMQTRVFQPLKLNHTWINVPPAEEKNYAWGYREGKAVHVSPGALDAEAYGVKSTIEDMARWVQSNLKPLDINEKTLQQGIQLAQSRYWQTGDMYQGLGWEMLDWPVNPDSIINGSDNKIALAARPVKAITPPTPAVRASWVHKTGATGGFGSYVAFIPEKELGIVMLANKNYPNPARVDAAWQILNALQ
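20 mM phosphate pH 7.0 + 0.01% (detergent screen) or 0.0001% Triton X-100; 5.3 nM AmpC reagent; cpd preinc 15 min RT; nitrocefin (800 uM stock) to start; A480 q20 s × 4 min; Activity was normalised to no-enzyme and no-compound control wells.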
AMA1-RON2 inh – AMA1-RON2 (P. falciparum) interaction inhibition; AlphaScreen AMA1-biotinylated RON2 peptide binding; Potency, µM (top dose mostly 58.2 µM), usual class: inhibitors; actives 0.2% (n = 360,000); also: nearly all actives have a fitted effect of over 45% in size
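AMA1 (3D7) with his tag at 25 nM final met compounds first, then biotinylated RON2 peptide at 25 nM; detection used donor plus acceptor beads, 10 µg/mL apiece, read by AlphaScreen after 30 min at room temperature.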
AmpC detergent – inhibitors of E. coli AmpC beta-lactamase with detergent | AmpC hydrolysis of nitrocefin, absorbance 480 nm, 0.01% Triton | P00811 | actives 0.041% (n = 370,000) | Potency, µM (top dose mostly 114 µM), actives largely listed as inhibitors; also: nearly all actives have a fitted effect of over 25% in size
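AmpC (5.3 nM in the dispensed reagent) in 20 mM phosphate pH 7.0 with 0.01% (detergent screen) or 0.0001% Triton X-100 was preincubated with compounds for 15 min at room temperature. Nitrocefin was then added from an 800 uM solution, and hydrolysis was followed at 480 nm.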
Pf growth 96h – P. falciparum growth inhibition at 96 hour, primary screen for plastid delayed-death inhibitors. P. falciparum luciferase reporter growth, 96 h. Potency, µM (doses to about 28.7 µM), hits mostly inhibitors. actives 6.9% (n = 320,000). AID 504834
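Infected RBCs, 2% Hct / 0.05% parasitemia final; luciferase-reporter P. falciparum; cpd 96 h, 37 C, 5% CO2; luciferase detection reagent; luminescence.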
Numbers stand for hits; i = inactive; ? = inconclusive; nt = not tested or not shown. An excerpt weighted towards active compounds, which were near 11% of everything screened. Calls follow the shape of the dose curve; as a rule, active = well fitted curve in the direction sought with a large enough effect; inconclusive = small, poorly fitted or top-dose-only effect, or another doubt; inactive = no such curve, though single readings can be large; an effect the other way counts as inactive or inconclusive.

SMILES | HCV inh | Pf growth 48h | AmpC no deterg | AMA1-RON2 inh | AmpC detergent | Pf growth 96h
O=C(Nc1cccc(C(=O)N2CCOCC2)c1)c1ccccc1 | i | i | i | i | i | 5.22µM
Cc1cn(-c2cc(C(=O)Nc3ccc(C)c(NC(=O)C(=O)c4c[nH]c5ccccc45)c3)cc(C(F)(F)F)c2)cn1 | ? | 1µM | i | i | i | ?
Cc1ccc2nc(N(CCCN(C)C)C(=O)c3cc(-c4cccs4)nc4ccccc34)sc2c1 | 11µM | i | i | ? | ? | 13µM
COc1ccc2ccccc2c1/C=N\NC(=O)c1ccc(C)s1 | 10µM | i | 11µM | i | i | i
Oc1cc2c(cc1CN1CCN(c3ccc(F)cc3)CC1)OCO2 | i | ? | i | 32µM | ? | i
CCCn1c(CCC(=O)Nc2cc(C(=O)OC)cc(C(=O)OC)c2)nc2cccnc21 | nt | nt | nt | nt | i | nt
O=C(NCc1ccc2c(c1)OCO2)c1ccc(CS(=O)Cc2ccc(Cl)cc2)o1 (stereo unspecified) | 11µM | i | i | i | i | ?
CC/C=C/CC(=O)N[C@@H](c1ccccc1)[C@@H](O)C(=O)O[C@H]1C[C@@]2(O)[C@@H](OC(=O)c3ccccc3)C3[C@](C)(C(=O)[C@H](OC(C)=O)C(=C1C)C2(C)C)[C@@H](O)C[C@H]1OC[C@@]31OC(C)=O (stereo partly specified) | i | 0.465µM | i | i | ? | 0.329µM
O=C(Cn1c(=O)ccc2cc(S(=O)(=O)N3CCCC3)ccc21)Nc1ccc(Cl)cc1 | nt | nt | nt | nt | i | nt
Cc1ccc(CCNC(=O)C(CC(C)C)NS(=O)(=O)c2ccc3c(c2)oc(=O)n3C)cc1 (stereo unspecified) | nt | nt | nt | nt | i | nt
N#Cc1c(SCC(=O)O)nc(-c2ccccc2)c2c1CCCC2 | i | i | i | i | i | ?
Cc1ccc(N(NC(=O)C(O)(c2ccccc2)c2ccccc2)C(=O)CCl)cc1 | 3.2µM | 5.2µM | i | i | i | ?
Cc1cc(N2CCN(C(=O)Nc3ccc(F)cc3F)CC2)c2ccccc2n1 | ? | 10µM | i | i | i | 15µM
COc1ccc(NC(=O)C2CCCN(S(=O)(=O)c3ccc4c(c3)CCCN4C(C)=O)C2)cc1 (stereo unspecified) | ? | 12µM | i | i | i | i
Cc1ccc(SCC(=O)N2CCN(c3ccccn3)CC2)cc1 | i | i | i | i | i | i
Cc1cccc(-n2c(O)c(/C=C/C=Nc3ccccc3)c(=O)[nH]c2=O)c1 | i | i | i | i | i | i
CCOC(=O)c1c(NC(=O)c2ccc(OCC)c(Br)c2)sc2c1CCCC2 | nt | nt | nt | nt | i | nt
CC(=O)c1ccc(C(=O)N2CCc3c([nH]c4ccccc34)C2c2cccc(C)n2)s1 (stereo unspecified) | i | ? | i | ? | i | 13µM
CC1=Nc2ccccc2N=C(NC(=O)CN2CCN(c3ccccc3)CC2)C1c1ccccc1 (stereo unspecified) | i | 5.86µM | i | i | i | ?
COc1cc2cc(CNc3ccccc3)c(=O)n(CC(=O)Nc3cccc(Cl)c3C)c2cc1OC | nt | nt | nt | nt | i | nt
Cc1cccc(NC(=O)c2ccc(Cl)c(S(=O)(=O)N3CCCCCC3)c2)n1 | i | ? | i | i | i | ?
CCc1ccc(CNC(=O)Cn2nc(-c3ccc(Cl)cc3)ccc2=O)cc1 | nt | nt | nt | nt | i | nt
CCN(CC)S(=O)(=O)c1ccc(N/N=C/c2cccnc2)nc1 | i | ? | i | i | i | i
O=C1CC(c2ccccc2)Cc2[nH]c(=O)c(C(=O)Nc3ccc(OC(F)(F)F)cc3)cc21 (stereo unspecified) | nt | nt | nt | nt | i | nt
Cn1c(N=Nc2ccccc2)nc2ccccc21 | ? | 0.738µM | i | i | i | 0.262µM
O=[N+]([O-])c1ccc(-n2nnnc2CN2CCOCC2)cc1 | i | i | i | i | i | 6.6µM
Cc1ccc(C(=O)Nc2ccc(N3CCOCC3)cc2N2CCOCC2)cc1 | ? | i | i | i | ? | ?
CCNC(=O)/C(C#N)=C/c1c(N2CCN(C)CC2)nc2c(C)cccn2c1=O | i | i | i | i | i | i
O=C(Cn1c(=O)oc2cc(S(=O)(=O)NCc3ccccc3)ccc21)NCc1ccccc1Cl | nt | nt | nt | nt | i | nt
COc1ccc(NC(=O)c2oc3ccc(S(=O)(=O)N4CCC5(CC4)OCCO5)cc3c2C)cc1Cl | nt | nt | nt | nt | i | nt
